Screening data as filed in PubChem BioAssay.
mcGAS inh = blocks mouse cGAS activity; Q8C6L5; recombinant cGAS, Kinase-Glo ATP depletion luminescence; inhibition, % at 12.5 µM; 160,000 compounds, 0.15% hits; AID 1259399
hcGAS inh = blocks human cGAS activity | Q8N884 | recombinant h-cGAS, ATP depletion, Kinase-Glo luminescence | inhibition, % at 12.5 µM | 290,000 compounds, 0.081% hits
Target sequence (Q8N884 whole entry, looked up): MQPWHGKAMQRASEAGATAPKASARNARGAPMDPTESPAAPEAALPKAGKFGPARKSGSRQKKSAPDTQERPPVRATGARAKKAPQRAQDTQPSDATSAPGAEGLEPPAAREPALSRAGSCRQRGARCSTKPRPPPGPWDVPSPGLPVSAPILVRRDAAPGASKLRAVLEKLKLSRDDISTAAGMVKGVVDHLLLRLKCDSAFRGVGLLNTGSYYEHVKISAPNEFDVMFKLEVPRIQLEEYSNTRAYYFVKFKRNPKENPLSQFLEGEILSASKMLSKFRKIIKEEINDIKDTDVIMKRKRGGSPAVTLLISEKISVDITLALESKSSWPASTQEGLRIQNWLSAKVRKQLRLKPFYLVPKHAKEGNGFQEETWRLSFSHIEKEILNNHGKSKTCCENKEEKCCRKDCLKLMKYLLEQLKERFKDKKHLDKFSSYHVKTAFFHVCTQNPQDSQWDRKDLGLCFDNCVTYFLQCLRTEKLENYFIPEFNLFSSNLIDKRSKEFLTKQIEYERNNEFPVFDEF
NPYLR7 ag = mosquito NPYLR7 agonism; HEK293T NPYLR7/Galpha15, GCaMP6s calcium fluorescence; activation, % at 10 µM; 270,000 compounds, 0.15% hits; AID 1259423; in the data active = activation above about 40%
A number is an active result; - = inactive; . = not tested or not shown; ! = not active in a repeat. Most compounds without a hit are left out; they make up all but 0.28% or so of the library. Cut-off read from the data, not from the text of the source, unless noted: active = inhibition above about 40%; inactive = the rest.

SMILES	mcGAS inh	hcGAS inh	NPYLR7 ag
CC(C)(C)NN=Cc1cc(Br)c(O)c(Br)c1	75.4	-	-
Clc1cc2c(c(CSc3nnnn3-c3ccccc3)c1)OCOC2	-	71.9	-
COCc1c(Br)c(C)nc(OCC(=O)N/N=C\c2cc(I)c(O)c(OC)c2)c1C#N	-	-	-
CCOc1ccc(CC(=O)Oc2coc(CSc3nccc(C)n3)cc2=O)cc1	59	-	-
O=C1C(=Cc2ccc(OC(F)F)cc2OC(F)F)Oc2cc(O)ccc21	.	-	41.4
COc1cc(/C=C2/SC(=S)N(CC(=O)O)C2=O)cc(Br)c1O	-	-	-
CN1CC2CCCC3(C1)C(=O)NC1(CCCCC1)N=C23 (stereo unspecified)	.	-	-
CC(=O)N1CCc2c(sc(NC(=O)c3ccccc3)c2-c2nc3ccccc3s2)C1	.	-	-
CC1CC1C(=O)Nc1cccc(C(=O)Nc2ccccc2C#N)c1 (stereo unspecified)	.	-	-
N#CC(C(=O)COc1cc(F)ccc1F)c1nc2ccccc2s1 (stereo unspecified)	.	-	-
Cc1nc2n(c(=O)c1C)C(CC(=O)Nc1ccon1)CS2 (stereo unspecified)	.	-	-
CC(=O)Oc1cc2oc(=O)c(Cl)c(C)c2cc1Cl	-	72	-
C=CCOc1ccc(C=C(C#N)C(=O)c2ccc(OC)cc2)cc1	58	-	-
O=[N+]([O-])c1ccccc1-n1nc2c3nonc3ccc2[n+]1[O-]	-	-	-
CCN1CCc2c(sc(NC(=O)c3ccco3)c2-c2nc3ccccc3s2)C1	-	-	-
CCCCCn1c(=O)c2c(nc3n2CCN3c2cc(C)cc(C)c2)n(C)c1=O	.	-	140
CC(C)NS(=O)(=O)c1ccc(C(=O)N(CC(F)(F)F)c2ccccn2)cc1	-	-	-
O=C(CCl)N1N=C(c2ccc(Cl)cc2)CC1c1ccco1 (stereo unspecified)	52	-	-
Cc1cccc(CN2CCN(c3ccc(Cl)cc3)C(=O)C2C)c1 (stereo unspecified)	74.2	-	-
O=C(Nn1c(O)c(C=C2C=Nc3ccccc32)sc1=S)c1ccccc1[N+](=O)[O-]	-	-	-
COc1ccc(S(=O)(=O)Oc2cccc(CN(C(=O)Nc3ccccc3OC)C3CC3)c2)cc1	42	-	-
CCCCCN=C(N)NN=Cc1c[nH]c2ccc(OC)cc12	.	-	46
N[C@@H]1CC[C@@H](Nc2cncc(C(=O)N3CCOCC3)n2)C1	-	-	-
CCc1cnc(C)nc1N1CCN(Cc2ccc(C)cc2)C(=O)C1	.	-	-
CN1CCc2c(sc(NC(=O)Cc3ccccc3)c2-c2nc3ccccc3s2)C1	-	-	45
SMILES	mcGAS inh	hcGAS inh	NPYLR7 ag
O=C(O)CN1C(=O)/C(=C\c2ccc(OC(=O)c3ccc(Cl)cc3)cc2)SC1=S	-	-	-
CC(C)C(=O)Nc1sc2c(c1-c1nc3ccccc3s1)CCN(C(C)C)C2	90	78	66
O=C1c2cccc3c(NCCO)ccc(c23)C(=O)N1CCO	-	-	107
CC(C)N1CCc2c(sc(NC(=O)c3ccnn3C)c2-c2nc3ccccc3s2)C1	-	-	.
CC1CCCC2(C1)OCC(C(=O)N1CCCC1)N2C(=O)c1ccccc1F (stereo unspecified)	-	-	-
CCNc1ccc(OC)nc1	.	-	55
CC(=O)OC(C)(C)C(=O)N1CCC(n2c(=O)oc3cc(C)ccc32)CC1	-	-	-
COC(=O)CN1C(=O)CNC12CCN(C(=O)c1ccc(-n3cccc3)nc1)CC2	.	-	-
O=C1N=c2ccc(Br)cc2=C1c1c(O)n(-c2ccccc2)[nH]c1=O	-	-	-
Cc1nc(NC(CCn2cncn2)c2ccccc2)c2ccsc2n1 (stereo unspecified)	.	-	-
CNC(=O)[C@@H]1C[C@H]2CN(CCOC)C(=O)c3cccc(c32)N1C(=O)c1cc(C)oc1C	-	-	-
N#CC(C#N)=C1C=C2C=C(N3CCN(Cc4ccccc4)CC3)CCC2CC1 (stereo unspecified)	.	-	47
COc1ccc(N=C(N)N)cc1	.	-	-
COc1ccc2o/c(=N\NC(N)=S)c(-c3nc4ccccc4[nH]3)cc2c1	.	-	-
COc1ccc(C(=O)N[C@@H]2CCCCC2NC(=O)C2CCCN(C(=O)CCc3ccccc3)C2)cc1 (stereo partly specified)	79	-	.
O=C(O)CN1C(=O)C(=NN2C(=O)CSC2=S)c2ccccc21	.	43	-
O=C(CCCc1cccs1)N1CCCC(CNS(=O)(=O)c2cccs2)C1 (stereo unspecified)	.	-	-
CCCC(=O)NC(N)=Nc1nc(C)c2cc(C)ccc2n1	-	-	-
O=C(NCCN1N=C(c2ccccc2)CCC1=O)c1cccc2ccnn12	.	-	-
Cc1cccc(NS(=O)(=O)c2c(C)nn(C)c2Cl)c1C(=O)O	.	-	-
Cc1ccc(-c2cc(C(=O)Nc3cccc(Cl)c3Cl)c3ccccc3n2)o1	-	-	-
CCn1cc(C(CC(=O)N2CCN(Cc3ccc4c(c3)OCO4)CC2)c2cc(OC)cc(OC)c2)c2ccccc21 (stereo unspecified)	74	-	.
O=C1c2ccc(-c3nc4ccccc4c(=O)o3)cc2C(=O)N1c1nc2ccccc2s1	45	-	-
CCC(=O)Nc1sc2c(c1-c1nc3ccccc3s1)CCN(CC)C2	100	73	-
N=C1C(c2nc3ccccc3s2)C(=O)CN1N1C(=O)c2ccccc2C1=O (stereo unspecified)	43	-	-
SMILES	mcGAS inh	hcGAS inh	NPYLR7 ag
CCCCCn1c(=O)c2c(nc3n2CCN3c2ccccc2)n(C)c1=O	.	-	-
CN(C)CCN(Cc1nccn1Cc1cccc(Cl)c1)C(=O)c1ccco1	-	-	-
COc1ccc(CN2C(=O)c3ccccc3C2=O)cc1F	.	-	-
CCc1nn(C(C)C(=O)NC)c(=O)c2cc3occc3n12 (stereo unspecified)	-	-	-
COc1ccc(/C=C2/SC(=S)N(CC(=O)O)C2=O)cc1OC	-	-	-
COc1cc(C=CC(=O)c2ccc(F)cc2)ccc1OC(F)F	.	-	-
COc1cc(C=C(C#N)S(=O)(=O)c2cc(Cl)ccc2Cl)cc(OC)c1	.	-	-
Cc1nc(-c2ccc(-n3ccnc3-c3ccnc(C(C)C)n3)cc2)n[nH]1	.	-	-
CCOC(=NCCCN1CCOCC1)NC(=O)c1ccc(C(F)(F)F)cc1	-	-	-
COc1coc(CN2CCC(=O)N(CC3CC3)C(C(C)C)C2)cc1=O (stereo unspecified)	.	-	-
COc1ccc(C=C(C#N)c2nc(-c3ccc(F)cc3)cs2)cc1O	-	-	-
Cn1c(=O)[nH]c(=O)c2c1nc(Br)n2CC(=O)c1cccc([N+](=O)[O-])c1	-	-	-
CS(=O)(=O)N=C1C=C(S(=O)(=O)c2ccccc2)C(=O)c2ccccc21	.	55.2	-
CC(Cc1ccc(Br)cc1)NC(=O)Cn1[nH]c(=O)c2ccccc2c1=O (stereo unspecified)	.	-	-
CCN1CCc2c(sc(NC(C)=O)c2-c2nc3ccccc3s2)C1	94	73	-
COc1ccc(NC2CCCN(C(=O)c3cccc(-n4nc(C)cc4C)c3)C2)cc1OC (stereo unspecified)	-	-	-
COc1ccc(C=C(C#N)C(=O)c2ccc(OC)cc2)cc1	-	-	-
O=C(O)CN1C(=O)C(=C2C(=O)N(CC(=O)O)c3ccccc32)SC1=S	-	-	-
COc1cc(-c2cc(=O)c3c(O)c(OC)c(OC)c(OC)c3o2)cc(OC)c1OC	.	-	-
Cc1oc(-c2cccs2)nc1-c1nccn1Cc1noc(C(C)C)n1	-	-	.
Cc1cc(=O)n2[nH]cc(-c3ccccc3Cl)c2n1	-	46	-
